Laboratory results: the supplement of paper PMC4166925
± gives the standard deviation of the averaged measurements. Whole data set: some 33,000 sequences, median “E-score (dimensionless, -0.5 to 0.5)” near -0.046, cut for the highest 2% near 0.36. For the sample, the highest values were picked, then their nearest neighbours and some sequences at random.

What follows are sequences tested on T1, SpTbr T-box DNA-binding domain (GST fusion) (assay: PBM E-score of 8-mer (E-score (dimensionless, -0.5 to 0.5)); Tbr is Tbrain of the sea star Patiria miniata (Pm) or the sea urchin Strongylocentrotus purpuratus (Sp); higher = stronger binding preference). Settings: the construct has about 5 more residues each side.
T1 sequence: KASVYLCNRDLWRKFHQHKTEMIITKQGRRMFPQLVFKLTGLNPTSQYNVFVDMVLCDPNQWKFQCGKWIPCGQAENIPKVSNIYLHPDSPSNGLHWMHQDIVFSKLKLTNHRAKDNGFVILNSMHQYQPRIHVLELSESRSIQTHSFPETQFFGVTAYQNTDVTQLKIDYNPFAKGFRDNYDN
Outline: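 Using the Universal PBM Analysis Suite, every ungapped 8-mer received an enrichment E-score averaged over duplicate arrays. Probe intensities came from double-stranded Universal Agilent oligonucleotide arrays incubated with 200 nM GST-fused Tbr T-box DNA-binding domain in PBS (pH 7.5). That protein was expressed in BL21 E. coli at 20 °C and purified by glutathione affinity chromatography.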

Sequence | PBM E-score of 8-mer
CTGTCATA | 0.122 ± 0.036
GGTGACCA | 0.075 ± 0.05
GTAGGTTA | -0.184 ± 0.0098
AACCTAAG | -0.133 ± 0.0067
CGATACAG | -0.0251 ± 0.13
GAGCCAGC | 0.0706 ± 0.066
CGTGCACG | 0.00996 ± 0.044
ACCTGTAC | -0.148 ± 0.024
ACACCTTG | 0.4831 ± 0.0013
CCGTGTCA | 0.176 ± 0.013
CGGCCGAA | -0.16 ± 0.027
ACGCGAGA | 0.219 ± 0.016
ACGAGGTA | -0.0678 ± 0.011
CACCTCAA | 0.375 ± 0.024
AAGTGAGA | 0.4 ± 0.018
CGAGGTCA | 0.0539 ± 0.041
CCGACCCG | -0.073 ± 0.13
ATGTGAAC | 0.203 ± 0.012
CCTGGAGC | -0.16 ± 0.026
AGTTAGCG | 0.304 ± 0.0085
TCACGCCA | 0.403 ± 0.0053
GCCCAATA | -0.142 ± 0.1
ACTTAGAG | -0.0957 ± 0.015
GCTTTACA | 0.0266 ± 0.031
ACTGCGAG | 0.17 ± 0.033

Sequence | PBM E-score of 8-mer
AAAGGTCC | 0.0265 ± 0.0014
CGCCACAG | 0.0527 ± 0.03
AGAAGGTC | -0.2756 ± 0.0017
ACCTGTGC | 0.151 ± 0.018
GGGGGTGA | 0.289 ± 0.03
AGGGTGTA | 0.307 ± 0.035
GGCGACAA | 0.3676 ± 0.0007
AGCGCGAC | 0.253 ± 0.026
ATTGGTCC | -0.197 ± 0.039
AAGCAAGG | -0.0863 ± 0.017
ACAGATGT | 0.152 ± 0.018
CATAAGTC | -0.18 ± 0.0024
CGTGTTTA | 0.123 ± 0.047
CCAGGTGC | 0.3516 ± 0.00069
GAGGCTCA | -0.129 ± 0.025
AGAGGTGC | 0.394 ± 0.014
CCACTGCG | 0.0281 ± 0.049
TTGCGAAA | 0.33 ± 0.038
ATGTCACA | 0.3087 ± 0.00058
CTTCCAGA | -0.22 ± 0.011
ACAAAGGT | 0.119 ± 0.0064
ATCGCACC | 0.47 ± 0.006
TATTTGAA | -0.214 ± 0.013
CCACCACC | 0.101 ± 0.038
AAAGTGGC | 0.205 ± 0.025

Sequence | PBM E-score of 8-mer
ACGCGTGC | 0.149 ± 0.066
ACGAAAGA | -0.0823 ± 0.0021
CGGTTATA | -0.00559 ± 0.033
ACGCCGGC | 0.242 ± 0.0047
ACGCACCA | 0.0513 ± 0.0069
GATCGCAC | 0.442 ± 0.0075
AGCATGGA | -0.0258 ± 0.071
AATCTTCC | -0.133 ± 0.036
AAGTTAAA | 0.0719 ± 0.053
CAACAAGG | 0.0674 ± 0.0062
AAGGTGCT | 0.4354 ± 0.0022
CAGTGCGC | 0.00847 ± 0.051
CACCTCAC | 0.444 ± 0.012
AGTGTTTG | 0.219 ± 0.041
GTGCGAAC | 0.4783 ± 0.00073
ACGAACCG | 0.192 ± 0.063
AATGCAGT | -0.188 ± 0.028
CTGTTGGA | 0.0702 ± 0.044
TGTCAACA | 0.4051 ± 0.0019
AGTGACGA | 0.329 ± 0.029
AAAAGTGG | 0.118 ± 0.11
TATGTTAA | 0.0661 ± 0.067
AGCGCACG | 0.137 ± 0.04
AGCGAGTC | 0.0305 ± 0.044
CTGTGTGA | 0.341 ± 0.0081

Sequence | PBM E-score of 8-mer
ACATATTC | 0.203 ± 0.049
ACCACACG | 0.26 ± 0.039
AGTGTCAC | 0.43943 ± 0.00026
AGCGCGAA | 0.405 ± 0.019
TCTCAAAA | -0.176 ± 0.025
AACACGTA | 0.317 ± 0.018
AGATGTGC | 0.161 ± 0.011
ATTGACAG | 0.102 ± 0.07
AGAGTTCG | -0.121 ± 0.068
TCATTACA | -0.0133 ± 0.029
GCTGTTAC | 0.0324 ± 0.031
CTAAACCA | -0.0751 ± 0.046
AGTGTGTG | 0.36 ± 0.023
ATGTGCGC | 0.211 ± 0.054
GGTTATAC | 0.0871 ± 0.041
AAGTGCCC | -0.146 ± 0.044
AGCGCCTC | 0.268 ± 0.0083
CCGGCCAA | -0.208 ± 0.042
GTTTACGA | 0.0241 ± 0.021
CCTGTTAA | 0.168 ± 0.067
AGAGAGCT | -0.0758 ± 0.017
AGCACTCA | 0.079 ± 0.03
CTGTCGCA | 0.235 ± 0.054
GAGATGGC | -0.0157 ± 0.0073
CACCTGTA | 0.331 ± 0.036

Sequence | PBM E-score of 8-mer
CAGGTGGC | 0.323 ± 0.0069
CCGAGACG | -0.121 ± 0.015
AGTCACAC | 0.457 ± 0.0049
GATCACAA | 0.251 ± 0.0097
ACAACACC | 0.424 ± 0.011
GTGGCCGA | 0.0547 ± 0.071
AGTGCTAC | 0.245 ± 0.027
CGCACCGC | 0.228 ± 0.031
GTGTGTAA | 0.27 ± 0.0036
AGTGTTAC | 0.3741 ± 0.0036
ACACTTTA | 0.324 ± 0.043
CGGCGTGA | 0.33 ± 0.047
ATAATCTC | -0.0752 ± 0.092
TAAGGTGA | 0.331 ± 0.021
TCATCTCA | 0.0482 ± 0.019
ACAGGTGA | 0.373 ± 0.0074
ACTGGGCT | -0.25 ± 0.058
GATCGCTA | 0.136 ± 0.022
ATTTCACA | 0.4303 ± 0.0022
AGCTAACA | 0.233 ± 0.022
AGCATTAT | 0.00754 ± 0.061
ACTACTCC | -0.139 ± 0.024
CTCACCTA | 0.385 ± 0.014
AAGTGTAG | 0.144 ± 0.0052
CTCGTTAC | -0.116 ± 0.031

Sequence | PBM E-score of 8-mer
ACACACTC | 0.307 ± 0.019
TGAGATAA | 0.0687 ± 0.09
AGACGACT | -0.202 ± 0.093
CCTCCTCA | 0.0831 ± 0.027
CTGGTGAC | 0.162 ± 0.074
AGAGTGTG | 0.375 ± 0.022
CTGACACC | 0.4611 ± 0.0014
AGACCATG | -0.0594 ± 0.025
TCTCACCA | 0.372 ± 0.011
CAGTGTCG | 0.266 ± 0.0072
CAGGTGCG | 0.454 ± 0.01
AATTCAGC | -0.016 ± 0.024
ATCGACAC | 0.389 ± 0.013
ACAAGTGG | 0.355 ± 0.012
ATGGTCCG | -0.11 ± 0.029
ACACCATC | 0.3674 ± 0.0022
ATGCTCTG | -0.168 ± 0.038
GTTGACGA | 0.279 ± 0.0033
CCACATTC | 0.14 ± 0.06
AGTGCTCC | -0.0941 ± 0.03
AAAAGGTC | -0.00656 ± 0.018
ATAGATCG | 0.0137 ± 0.011
GCCCGTCC | -0.216 ± 0.0065
AACCTCTA | -0.187 ± 0.065
GGAGCTAA | -0.165 ± 0.013

Sequence | PBM E-score of 8-mer
AACTGTTA | 0.284 ± 0.03
GGCCACAA | 0.0675 ± 0.11
CAACTCTG | 0.225 ± 0.013
GCTGGGCC | -0.144 ± 0.0084
GGCGTTAA | 0.387 ± 0.0042
CAGCTAGG | 0.101 ± 0.087
GCAATGCC | -0.174 ± 0.032
CACAGGTC | 0.198 ± 0.045
TATGTCAA | 0.159 ± 0.0082
CCAAGAGC | -0.28 ± 0.06
GGGGAGCA | -0.25 ± 0.0084
TCACACCA | 0.4853 ± 0.0026
AACCTGCC | -0.0535 ± 0.017
CATCGCAG | 0.109 ± 0.046
GGTGAGAA | 0.4745 ± 0.0016
CACACAAG | 0.179 ± 0.038
CACACCCA | 0.421 ± 0.02
AGTGTGAG | 0.4646 ± 0.0021
CAGTGACA | 0.329 ± 0.0062
GACCTTCC | -0.00679 ± 0.036
GGGTGCAA | 0.271 ± 0.017
CGGTGCTA | 0.258 ± 0.035
